Measured values taken from ChEMBL document CHEMBL1961873, “Compounds: GSK PKIS; Assays: Nanosyn kinase panel” (2012).

Tests used:
[1] = biological target: Tyrosine-protein kinase Fyn (Homo sapiens) (UniProt P06241); settings: at 1 µM
[2] = biological target: Tyrosine-protein kinase HCK (Homo sapiens) (UniProt P08631); settings: at 0.1 µM
[3] = biological target: Tyrosine-protein kinase HCK (Homo sapiens) (UniProt P08631); settings: at 1 µM
[4] = biological target: Insulin-like growth factor 1 receptor (Homo sapiens) (UniProt P08069); settings: at 0.1 µM
[5] = biological target: Insulin-like growth factor 1 receptor (Homo sapiens) (UniProt P08069); settings: at 1 µM
[6] = biological target: Insulin receptor (Homo sapiens) (UniProt P06213); settings: at 0.1 µM
[7] = biological target: Insulin receptor (Homo sapiens) (UniProt P06213); settings: at 1 µM
[8] = biological target: Insulin receptor-related protein (Homo sapiens) (UniProt P14616); settings: at 0.1 µM
[9] = biological target: Insulin receptor-related protein (Homo sapiens) (UniProt P14616); settings: at 1 µM
[10] = biological target: T1, Tyrosine-protein kinase ITK/TSK (Homo sapiens) (UniProt Q08881); settings: at 0.1 µM
T1 sequence (whole entry): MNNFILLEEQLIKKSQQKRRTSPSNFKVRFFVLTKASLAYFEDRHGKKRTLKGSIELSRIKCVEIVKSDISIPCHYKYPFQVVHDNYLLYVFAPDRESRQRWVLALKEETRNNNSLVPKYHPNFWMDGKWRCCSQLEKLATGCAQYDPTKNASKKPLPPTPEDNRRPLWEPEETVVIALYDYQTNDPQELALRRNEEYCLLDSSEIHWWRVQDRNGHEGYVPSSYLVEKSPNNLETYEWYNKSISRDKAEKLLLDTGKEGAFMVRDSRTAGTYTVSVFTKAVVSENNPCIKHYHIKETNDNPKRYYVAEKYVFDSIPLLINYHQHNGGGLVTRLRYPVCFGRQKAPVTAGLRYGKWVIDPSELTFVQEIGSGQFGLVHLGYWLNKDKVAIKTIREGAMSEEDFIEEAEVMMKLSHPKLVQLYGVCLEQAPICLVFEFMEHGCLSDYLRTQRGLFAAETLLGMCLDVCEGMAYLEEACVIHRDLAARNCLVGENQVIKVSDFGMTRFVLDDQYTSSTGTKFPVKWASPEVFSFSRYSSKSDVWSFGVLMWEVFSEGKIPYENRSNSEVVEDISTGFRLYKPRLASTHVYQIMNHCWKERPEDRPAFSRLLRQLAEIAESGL

[11] = biological target: T1, Tyrosine-protein kinase ITK/TSK (Homo sapiens); settings: at 1 µM
[12] = biological target: Tyrosine-protein kinase JAK1 (Homo sapiens) (UniProt P23458); settings: at 0.1 µM
[13] = biological target: Tyrosine-protein kinase JAK1 (Homo sapiens) (UniProt P23458); settings: at 1 µM
[14] = biological target: Tyrosine-protein kinase JAK2 (Homo sapiens) (UniProt O60674); settings: at 0.1 µM
[15] = biological target: Tyrosine-protein kinase JAK2 (Homo sapiens) (UniProt O60674); settings: at 1 µM
[16] = biological target: T2, Tyrosine-protein kinase JAK3 (Homo sapiens) (UniProt P52333); settings: at 0.1 µM
T2 sequence (whole entry): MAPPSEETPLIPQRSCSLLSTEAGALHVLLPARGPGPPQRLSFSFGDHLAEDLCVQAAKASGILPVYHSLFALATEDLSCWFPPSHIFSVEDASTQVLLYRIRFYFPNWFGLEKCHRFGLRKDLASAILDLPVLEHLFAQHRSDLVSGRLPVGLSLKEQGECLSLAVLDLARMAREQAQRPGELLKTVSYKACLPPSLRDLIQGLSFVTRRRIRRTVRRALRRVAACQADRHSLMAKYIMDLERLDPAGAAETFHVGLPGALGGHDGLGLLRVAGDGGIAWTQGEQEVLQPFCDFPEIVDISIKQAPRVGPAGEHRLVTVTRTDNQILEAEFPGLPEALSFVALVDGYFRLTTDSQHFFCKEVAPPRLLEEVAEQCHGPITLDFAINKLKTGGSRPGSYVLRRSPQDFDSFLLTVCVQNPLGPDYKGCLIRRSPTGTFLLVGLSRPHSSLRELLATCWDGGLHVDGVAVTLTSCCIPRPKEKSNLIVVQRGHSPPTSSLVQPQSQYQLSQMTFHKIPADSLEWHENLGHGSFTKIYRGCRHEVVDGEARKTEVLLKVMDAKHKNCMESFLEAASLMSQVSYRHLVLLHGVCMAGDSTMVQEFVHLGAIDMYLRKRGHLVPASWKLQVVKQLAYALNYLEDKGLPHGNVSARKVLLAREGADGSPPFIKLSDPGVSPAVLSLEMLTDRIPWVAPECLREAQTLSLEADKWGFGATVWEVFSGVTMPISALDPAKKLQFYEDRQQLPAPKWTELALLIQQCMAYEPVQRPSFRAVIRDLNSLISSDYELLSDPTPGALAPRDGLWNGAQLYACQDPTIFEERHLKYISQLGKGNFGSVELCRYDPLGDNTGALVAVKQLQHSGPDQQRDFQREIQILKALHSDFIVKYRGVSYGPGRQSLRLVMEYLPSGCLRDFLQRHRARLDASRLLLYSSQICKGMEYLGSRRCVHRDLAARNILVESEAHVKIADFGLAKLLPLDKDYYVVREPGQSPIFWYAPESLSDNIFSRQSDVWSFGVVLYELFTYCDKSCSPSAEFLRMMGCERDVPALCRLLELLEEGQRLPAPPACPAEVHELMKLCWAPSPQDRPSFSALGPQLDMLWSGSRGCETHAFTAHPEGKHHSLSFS

[17] = biological target: T2, Tyrosine-protein kinase JAK3 (Homo sapiens); settings: at 1 µM
[18] = biological target: Vascular endothelial growth factor receptor 2 (Homo sapiens) (UniProt P35968); settings: at 0.1 µM
[19] = biological target: Vascular endothelial growth factor receptor 2 (Homo sapiens) (UniProt P35968); settings: at 1 µM
[20] = biological target: Mast/stem cell growth factor receptor Kit (Homo sapiens) (UniProt P10721); settings: at 0.1 µM;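 further: values are mean inhibition of KIT, from the GSK PKIS dataset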
Chain of Mast/stem cell growth factor receptor Kit (Homo sapiens) (P10721 whole entry): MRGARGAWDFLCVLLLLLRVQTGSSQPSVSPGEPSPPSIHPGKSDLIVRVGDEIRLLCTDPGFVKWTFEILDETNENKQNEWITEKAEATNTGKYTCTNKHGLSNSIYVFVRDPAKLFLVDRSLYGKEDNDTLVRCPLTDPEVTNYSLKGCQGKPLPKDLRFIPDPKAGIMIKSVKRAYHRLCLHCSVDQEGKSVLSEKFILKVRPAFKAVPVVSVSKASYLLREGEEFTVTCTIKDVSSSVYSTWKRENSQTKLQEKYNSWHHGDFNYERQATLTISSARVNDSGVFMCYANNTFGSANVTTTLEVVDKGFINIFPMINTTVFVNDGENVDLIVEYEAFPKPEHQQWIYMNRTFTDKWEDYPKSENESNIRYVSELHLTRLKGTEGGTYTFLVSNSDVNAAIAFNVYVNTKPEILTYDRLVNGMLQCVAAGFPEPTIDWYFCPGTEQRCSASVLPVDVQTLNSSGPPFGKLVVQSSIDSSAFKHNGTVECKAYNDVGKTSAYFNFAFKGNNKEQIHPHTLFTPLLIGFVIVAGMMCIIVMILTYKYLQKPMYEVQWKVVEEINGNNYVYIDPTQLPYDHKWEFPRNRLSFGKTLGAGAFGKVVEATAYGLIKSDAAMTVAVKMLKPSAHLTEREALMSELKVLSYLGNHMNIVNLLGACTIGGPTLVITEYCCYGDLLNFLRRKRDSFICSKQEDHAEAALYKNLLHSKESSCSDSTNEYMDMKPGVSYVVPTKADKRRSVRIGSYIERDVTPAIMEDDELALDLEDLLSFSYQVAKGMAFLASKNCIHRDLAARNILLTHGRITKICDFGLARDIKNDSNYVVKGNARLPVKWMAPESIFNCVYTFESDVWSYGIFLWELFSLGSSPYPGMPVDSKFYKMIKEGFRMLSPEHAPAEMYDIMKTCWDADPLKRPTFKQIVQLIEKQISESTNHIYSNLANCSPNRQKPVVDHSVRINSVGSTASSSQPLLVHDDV

Chain of Insulin-like growth factor 1 receptor (Homo sapiens) (P08069 31-736 limits assumed): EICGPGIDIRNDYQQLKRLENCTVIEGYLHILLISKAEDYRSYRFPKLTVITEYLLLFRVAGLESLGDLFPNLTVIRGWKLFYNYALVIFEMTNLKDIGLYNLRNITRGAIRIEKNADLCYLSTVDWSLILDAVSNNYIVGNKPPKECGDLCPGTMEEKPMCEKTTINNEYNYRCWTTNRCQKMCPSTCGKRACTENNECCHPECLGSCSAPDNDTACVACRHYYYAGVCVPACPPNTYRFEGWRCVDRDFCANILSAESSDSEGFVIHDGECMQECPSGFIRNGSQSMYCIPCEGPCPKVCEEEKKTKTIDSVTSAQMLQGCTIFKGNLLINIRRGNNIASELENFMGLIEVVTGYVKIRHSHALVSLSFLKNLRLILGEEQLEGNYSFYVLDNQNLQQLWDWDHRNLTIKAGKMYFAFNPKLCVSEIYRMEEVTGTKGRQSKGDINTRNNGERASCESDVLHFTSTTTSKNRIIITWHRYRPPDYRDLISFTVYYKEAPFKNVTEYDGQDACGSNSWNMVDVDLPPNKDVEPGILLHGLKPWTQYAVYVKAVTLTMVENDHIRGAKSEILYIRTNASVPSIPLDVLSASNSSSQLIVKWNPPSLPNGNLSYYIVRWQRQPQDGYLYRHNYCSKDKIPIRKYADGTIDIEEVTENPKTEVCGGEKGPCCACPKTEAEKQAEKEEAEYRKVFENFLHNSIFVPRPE
Chain of Insulin-like growth factor 1 receptor (Homo sapiens) (P08069 741-1367 limits assumed): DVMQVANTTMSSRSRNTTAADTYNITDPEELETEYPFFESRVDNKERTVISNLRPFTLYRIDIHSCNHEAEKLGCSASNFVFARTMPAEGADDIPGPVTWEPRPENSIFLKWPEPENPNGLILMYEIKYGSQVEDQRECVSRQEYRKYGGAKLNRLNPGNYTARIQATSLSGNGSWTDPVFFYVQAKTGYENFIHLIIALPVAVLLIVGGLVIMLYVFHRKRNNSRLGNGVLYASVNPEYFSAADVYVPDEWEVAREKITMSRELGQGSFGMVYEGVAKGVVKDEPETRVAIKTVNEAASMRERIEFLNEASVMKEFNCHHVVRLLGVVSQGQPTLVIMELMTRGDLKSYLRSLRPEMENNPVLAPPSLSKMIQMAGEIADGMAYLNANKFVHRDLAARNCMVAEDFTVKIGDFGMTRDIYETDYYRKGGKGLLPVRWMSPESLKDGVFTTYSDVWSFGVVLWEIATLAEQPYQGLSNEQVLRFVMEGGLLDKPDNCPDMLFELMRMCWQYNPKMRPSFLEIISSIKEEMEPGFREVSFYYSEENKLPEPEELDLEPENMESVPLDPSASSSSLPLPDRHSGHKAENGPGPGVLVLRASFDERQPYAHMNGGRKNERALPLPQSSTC
Chain of Tyrosine-protein kinase JAK1 (Homo sapiens) (P23458 whole entry): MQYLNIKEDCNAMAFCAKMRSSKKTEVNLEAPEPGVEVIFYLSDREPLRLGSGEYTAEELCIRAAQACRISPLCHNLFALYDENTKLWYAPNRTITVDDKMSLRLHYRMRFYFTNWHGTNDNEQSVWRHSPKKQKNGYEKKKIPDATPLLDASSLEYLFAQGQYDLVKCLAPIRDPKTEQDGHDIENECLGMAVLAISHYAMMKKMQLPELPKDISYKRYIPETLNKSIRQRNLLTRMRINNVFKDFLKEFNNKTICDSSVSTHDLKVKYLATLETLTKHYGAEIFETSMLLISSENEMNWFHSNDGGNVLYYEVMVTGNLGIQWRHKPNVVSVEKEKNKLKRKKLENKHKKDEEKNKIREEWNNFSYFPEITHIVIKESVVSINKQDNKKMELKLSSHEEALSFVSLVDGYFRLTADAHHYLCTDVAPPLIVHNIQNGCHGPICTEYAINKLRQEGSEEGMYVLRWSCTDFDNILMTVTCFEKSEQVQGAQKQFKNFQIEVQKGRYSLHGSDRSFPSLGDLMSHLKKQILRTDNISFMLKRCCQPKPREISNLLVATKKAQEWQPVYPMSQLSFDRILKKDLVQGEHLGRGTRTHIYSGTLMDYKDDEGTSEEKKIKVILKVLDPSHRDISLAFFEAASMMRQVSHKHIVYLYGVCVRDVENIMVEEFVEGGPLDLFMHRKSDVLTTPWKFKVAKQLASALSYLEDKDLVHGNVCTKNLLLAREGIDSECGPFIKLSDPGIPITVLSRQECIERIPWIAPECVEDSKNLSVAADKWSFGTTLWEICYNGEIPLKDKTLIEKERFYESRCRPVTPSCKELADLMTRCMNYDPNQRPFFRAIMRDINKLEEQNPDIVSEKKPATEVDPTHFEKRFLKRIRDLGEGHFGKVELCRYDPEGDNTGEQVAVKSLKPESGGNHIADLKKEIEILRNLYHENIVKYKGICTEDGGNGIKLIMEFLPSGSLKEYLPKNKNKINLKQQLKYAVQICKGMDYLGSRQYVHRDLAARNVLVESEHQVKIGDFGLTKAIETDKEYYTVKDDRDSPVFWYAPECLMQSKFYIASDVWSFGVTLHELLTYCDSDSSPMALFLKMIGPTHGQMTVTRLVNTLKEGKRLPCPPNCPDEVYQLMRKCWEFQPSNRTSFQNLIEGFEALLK
Chain of Tyrosine-protein kinase Fyn (Homo sapiens) (P06241 2-537 limits assumed): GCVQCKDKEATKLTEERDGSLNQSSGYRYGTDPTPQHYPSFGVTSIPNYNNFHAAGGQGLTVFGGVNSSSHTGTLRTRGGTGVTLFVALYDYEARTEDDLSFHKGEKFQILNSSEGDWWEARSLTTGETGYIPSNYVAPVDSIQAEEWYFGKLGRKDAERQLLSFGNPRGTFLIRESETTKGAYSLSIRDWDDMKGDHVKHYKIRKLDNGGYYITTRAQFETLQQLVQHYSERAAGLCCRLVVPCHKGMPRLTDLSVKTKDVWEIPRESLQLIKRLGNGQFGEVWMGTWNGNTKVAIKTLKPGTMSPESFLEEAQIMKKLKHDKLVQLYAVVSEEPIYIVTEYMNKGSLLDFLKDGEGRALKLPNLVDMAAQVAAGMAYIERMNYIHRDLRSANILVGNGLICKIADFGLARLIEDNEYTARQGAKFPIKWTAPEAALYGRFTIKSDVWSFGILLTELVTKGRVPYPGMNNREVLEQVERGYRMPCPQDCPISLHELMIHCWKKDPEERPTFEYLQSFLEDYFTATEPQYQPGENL
Chain of Tyrosine-protein kinase HCK (Homo sapiens) (P08631 2-526 limits assumed): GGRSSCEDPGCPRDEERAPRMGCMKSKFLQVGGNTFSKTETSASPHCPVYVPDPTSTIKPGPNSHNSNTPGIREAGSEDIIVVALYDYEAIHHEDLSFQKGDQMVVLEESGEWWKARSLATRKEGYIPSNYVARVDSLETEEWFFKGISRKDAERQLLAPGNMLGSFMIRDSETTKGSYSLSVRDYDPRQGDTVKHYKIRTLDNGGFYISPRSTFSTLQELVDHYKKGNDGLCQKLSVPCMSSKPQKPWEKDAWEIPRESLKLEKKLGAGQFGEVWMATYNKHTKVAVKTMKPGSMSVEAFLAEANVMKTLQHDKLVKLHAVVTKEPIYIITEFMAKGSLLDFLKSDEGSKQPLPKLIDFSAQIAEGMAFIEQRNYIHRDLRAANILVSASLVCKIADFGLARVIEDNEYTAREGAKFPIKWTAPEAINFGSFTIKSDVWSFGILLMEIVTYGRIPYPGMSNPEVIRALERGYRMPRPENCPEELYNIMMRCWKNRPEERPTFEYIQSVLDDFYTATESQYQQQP

| SMILES | inhibition [1] | inhibition [2] | inhibition [3] | inhibition [4] | inhibition [5] | inhibition [6] | inhibition [7] | inhibition [8] | inhibition [9] | inhibition [10] | inhibition [11] | inhibition [12] | inhibition [13] | inhibition [14] | inhibition [15] | inhibition [16] | inhibition [17] | inhibition [18] | inhibition [19] | inhibition [20] |
| --- | --- | --- | --- | --- | --- | --- | --- | --- | --- | --- | --- | --- | --- | --- | --- | --- | --- | --- | --- | --- |
| c1ccc(Cc2nc3ccc(Nc4ncnc5ccccc45)cc3[nH]2)cc1 | 5.58% | 3.53% | 11.5% | 2.6% | 3.88% | 3.54% | 8.19% | 2.51% | 3.31% | 0.82% | 1.07% | 1.47% | 5.36% | 1.11% | 1.7% | -1.75% | 2.4% | 2.38% | 5.81% | 6.44% |
| COc1cccc(-n2ncc3c(N/N=C/c4ccc(C)cc4)ncnc32)c1 | 16.5% | 7.32% | 16.2% | 5.92% | 22.9% | 21.4% | 82.2% | 2.51% | 15.3% | 2.28% | 3.5% | 5.68% | 3.83% | 1.5% | 1.98% | -0.38% | 1.11% | 6.36% | 19.1% | 6.06% |
| CN(C)C(=O)O[C@@H]1CN[C@@H](C#Cc2cc3ncnc(Nc4ccc(OCc5cccc(F)c5)c(Cl)c4)c3s2)C1 | 3.53% | 1.53% | 4.13% | -0.74% | 0% | 0.78% | 1.75% | -1.28% | 0.29% | 0.62% | 0.1% | 1.28% | 0.05% | 0.23% | -0.45% | 0.14% | 2.09% | 0.75% | 3.31% | -1.17% |
| CN(C)c1cc2c(Nc3ccc4c(cnn4Cc4ccccc4)c3)ncnc2cn1 | 15.3% | 7.12% | 19.9% | 0.45% | 2.94% | 5.08% | 6.13% | 1.7% | 0.35% | 1.37% | 0.99% | 3.23% | -0.82% | 0.91% | 2.18% | -0.53% | 0.54% | 4.41% | 18.2% | 3.49% |
| COC(=O)c1ccc2c(c1)C(=Cc1cc(Br)c(O)c(Br)c1)C(=O)N2 | 22.5% | 5.59% | 18.3% | 3.29% | 2.72% | 3.96% | 3.99% | 1.56% | 1.64% | 2.44% | 3% | 3.26% | 12.2% | 1.7% | 6.21% | 1.39% | 7.25% | 3.9% | 24.5% | 3.84% |
| COc1ccc(-c2nn3ncccc3c2-c2ccnc(Nc3cccc(C(F)(F)F)c3)n2)cc1 | 7.59% | 4.3% | 8.02% | -1.5% | 0.2% | 0.4% | 2.59% | 1.52% | 1.54% | 0.45% | 1.39% | 2.27% | 3.13% | 0.53% | 0.47% | -3.85% | -0.01% | 3.64% | 11.1% | 3.46% |
| CN1CCN(C(=O)c2ccc(NC(=O)Nc3ccc(N(C)c4ccnc(Nc5ccc(CS(C)(=O)=O)cc5)n4)cc3)cc2)CC1 | 8.13% | 3.98% | 22.7% | 3.48% | 6.42% | 4.81% | 10.6% | -0.19% | 2.44% | 6.56% | 38.7% | 2.49% | 20.6% | 3.54% | 49.7% | -1.34% | 26.2% | 21.4% | 69.2% | 65.6% |
| Oc1cccc(-c2nc(-c3ccccc3)[nH]c2-c2ccncc2)c1 | 17.9% | 13.7% | 51.2% | 2.68% | 5.15% | 1.16% | 2.18% | 2.79% | 0.88% | 1.78% | 1.61% | 9.17% | 5.42% | 1.43% | 2.51% | 0.73% | 9.09% | 30.8% | 70.9% | 4.95% |
| NS(=O)(=O)c1ccc(N/N=C2\C(=O)Nc3ccc(Cl)cc32)cc1 | 8.06% | 5% | 11.4% | 6.7% | 4.64% | 1.04% | 2.77% | 3.26% | 3.42% | 0.97% | 4.1% | 4.77% | 11.7% | 1.28% | 1.55% | -2.01% | 1.21% | 1.7% | 16.9% | 41.3% |
| Nc1ccc(C#Cc2cncnc2Nc2ccc(OCc3cccc(F)c3)c(Cl)c2)cc1 | 1.14% | 4.6% | 5.04% | 1.78% | -0.29% | 1.22% | 2.12% | 2.27% | 2.76% | 0.59% | 1.02% | 0.18% | 0.58% | 0.74% | 0.43% | -2.62% | -0.39% | 1.13% | 5.84% | 5.48% |
| CCS(=O)(=O)c1ccc(OC)c(Nc2nccc(N(C)c3ccc4c(C)n[nH]c4c3)n2)c1 | 65% | 39.5% | 72.1% | 12.5% | 12.5% | 3.36% | 4.35% | 1.12% | 4.55% | 0.31% | 1.96% | 3.52% | 5.13% | 1.45% | -0.31% | -1.93% | -1.6% | 78.7% | 76.8% | 44.2% |
| CC(C)c1ccc(Nc2nccc(-c3cnn4ncccc34)n2)cc1 | 6.49% | 4% | 8.83% | 11.8% | 53.1% | 10.2% | 48.2% | 2.81% | 8.71% | 0.75% | 1.41% | 2.68% | 8.98% | 2.04% | 8.72% | 0.01% | 6.19% | 5.7% | 14.6% | 68.6% |
| Nc1nccc(-c2c(-c3ccc(F)cc3)ncn2CCCN2CCOCC2)n1 | 4.47% | 5.16% | 6.92% | 9.8% | 8.95% | 0.02% | 3.74% | 2.13% | 5.23% | 1.35% | 2.18% | 2.73% | 17.8% | 1.23% | 0.43% | -0.85% | -0.57% | 4.12% | 11.2% | 3.2% |
